About 8,800 targets were measured; listed, in parts, are those with a hit and a random draw of the rest. About 0.5% of all pairs of compound and target were hits. Values without a mark were called inactive.

UniProt Q8TAT6, sequence (Q8TAT6 whole entry, looked up): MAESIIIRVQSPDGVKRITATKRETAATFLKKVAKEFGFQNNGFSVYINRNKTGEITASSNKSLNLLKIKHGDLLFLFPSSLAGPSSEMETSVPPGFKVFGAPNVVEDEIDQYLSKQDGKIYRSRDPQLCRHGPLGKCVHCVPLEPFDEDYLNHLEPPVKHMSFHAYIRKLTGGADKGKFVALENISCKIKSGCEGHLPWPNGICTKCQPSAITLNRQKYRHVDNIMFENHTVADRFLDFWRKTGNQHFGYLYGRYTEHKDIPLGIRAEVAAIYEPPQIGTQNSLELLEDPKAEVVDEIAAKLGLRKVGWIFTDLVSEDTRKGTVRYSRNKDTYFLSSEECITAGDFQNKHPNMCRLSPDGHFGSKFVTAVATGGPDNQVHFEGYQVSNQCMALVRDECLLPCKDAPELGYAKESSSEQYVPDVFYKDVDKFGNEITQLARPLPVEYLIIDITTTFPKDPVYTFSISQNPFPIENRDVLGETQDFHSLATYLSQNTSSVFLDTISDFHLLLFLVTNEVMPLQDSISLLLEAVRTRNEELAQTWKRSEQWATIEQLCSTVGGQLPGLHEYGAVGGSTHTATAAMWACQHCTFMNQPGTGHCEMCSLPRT
UniProt Q9NX02, sequence (Q9NX02 whole entry, looked up): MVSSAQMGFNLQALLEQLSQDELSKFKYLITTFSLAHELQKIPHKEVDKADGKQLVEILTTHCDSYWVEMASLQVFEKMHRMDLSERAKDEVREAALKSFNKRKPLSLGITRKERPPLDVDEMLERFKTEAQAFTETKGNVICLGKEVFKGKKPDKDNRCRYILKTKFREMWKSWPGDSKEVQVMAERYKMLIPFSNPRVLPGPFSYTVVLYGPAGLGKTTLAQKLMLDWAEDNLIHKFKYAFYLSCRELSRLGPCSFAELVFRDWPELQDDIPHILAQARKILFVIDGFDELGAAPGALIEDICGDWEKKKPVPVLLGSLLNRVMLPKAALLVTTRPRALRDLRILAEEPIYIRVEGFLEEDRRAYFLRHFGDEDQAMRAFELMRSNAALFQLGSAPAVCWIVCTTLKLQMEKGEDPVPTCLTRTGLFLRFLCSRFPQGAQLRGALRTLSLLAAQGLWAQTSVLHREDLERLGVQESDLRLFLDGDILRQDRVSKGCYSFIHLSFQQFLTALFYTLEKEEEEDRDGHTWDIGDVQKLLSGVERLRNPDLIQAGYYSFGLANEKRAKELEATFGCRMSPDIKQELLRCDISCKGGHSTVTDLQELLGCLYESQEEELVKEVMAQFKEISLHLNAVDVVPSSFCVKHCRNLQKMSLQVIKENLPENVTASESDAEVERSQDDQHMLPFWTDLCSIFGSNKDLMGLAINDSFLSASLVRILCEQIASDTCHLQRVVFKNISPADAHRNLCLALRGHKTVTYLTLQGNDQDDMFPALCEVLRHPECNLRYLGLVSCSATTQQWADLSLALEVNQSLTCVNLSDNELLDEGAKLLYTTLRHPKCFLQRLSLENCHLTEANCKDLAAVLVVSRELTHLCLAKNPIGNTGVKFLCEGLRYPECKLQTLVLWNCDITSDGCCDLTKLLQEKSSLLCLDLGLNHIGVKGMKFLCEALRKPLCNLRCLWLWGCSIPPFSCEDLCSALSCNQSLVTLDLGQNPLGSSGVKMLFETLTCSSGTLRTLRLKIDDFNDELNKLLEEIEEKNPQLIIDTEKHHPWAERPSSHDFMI
UniProt Q96KB5, sequence (Q96KB5 whole entry, looked up): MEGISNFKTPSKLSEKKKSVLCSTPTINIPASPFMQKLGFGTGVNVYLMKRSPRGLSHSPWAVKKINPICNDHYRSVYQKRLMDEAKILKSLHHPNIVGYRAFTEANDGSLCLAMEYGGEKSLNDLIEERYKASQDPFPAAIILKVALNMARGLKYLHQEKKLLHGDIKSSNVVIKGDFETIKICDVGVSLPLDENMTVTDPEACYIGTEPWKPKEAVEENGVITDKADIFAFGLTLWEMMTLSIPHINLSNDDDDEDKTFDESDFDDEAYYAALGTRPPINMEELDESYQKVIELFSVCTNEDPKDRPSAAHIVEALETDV
UniProt O43913, sequence (O43913 whole entry, looked up): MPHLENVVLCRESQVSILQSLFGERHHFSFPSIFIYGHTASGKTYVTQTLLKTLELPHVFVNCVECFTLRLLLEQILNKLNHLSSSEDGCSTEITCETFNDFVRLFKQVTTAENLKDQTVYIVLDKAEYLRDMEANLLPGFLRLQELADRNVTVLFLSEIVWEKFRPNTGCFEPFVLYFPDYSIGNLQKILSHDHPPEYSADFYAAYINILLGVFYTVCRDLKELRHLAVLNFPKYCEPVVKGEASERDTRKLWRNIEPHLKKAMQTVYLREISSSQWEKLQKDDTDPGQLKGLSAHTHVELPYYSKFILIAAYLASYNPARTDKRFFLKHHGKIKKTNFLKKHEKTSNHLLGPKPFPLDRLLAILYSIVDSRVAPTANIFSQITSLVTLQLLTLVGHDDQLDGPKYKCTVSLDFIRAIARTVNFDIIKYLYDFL
UniProt Q8N1F7, sequence (Q8N1F7 whole entry, looked up): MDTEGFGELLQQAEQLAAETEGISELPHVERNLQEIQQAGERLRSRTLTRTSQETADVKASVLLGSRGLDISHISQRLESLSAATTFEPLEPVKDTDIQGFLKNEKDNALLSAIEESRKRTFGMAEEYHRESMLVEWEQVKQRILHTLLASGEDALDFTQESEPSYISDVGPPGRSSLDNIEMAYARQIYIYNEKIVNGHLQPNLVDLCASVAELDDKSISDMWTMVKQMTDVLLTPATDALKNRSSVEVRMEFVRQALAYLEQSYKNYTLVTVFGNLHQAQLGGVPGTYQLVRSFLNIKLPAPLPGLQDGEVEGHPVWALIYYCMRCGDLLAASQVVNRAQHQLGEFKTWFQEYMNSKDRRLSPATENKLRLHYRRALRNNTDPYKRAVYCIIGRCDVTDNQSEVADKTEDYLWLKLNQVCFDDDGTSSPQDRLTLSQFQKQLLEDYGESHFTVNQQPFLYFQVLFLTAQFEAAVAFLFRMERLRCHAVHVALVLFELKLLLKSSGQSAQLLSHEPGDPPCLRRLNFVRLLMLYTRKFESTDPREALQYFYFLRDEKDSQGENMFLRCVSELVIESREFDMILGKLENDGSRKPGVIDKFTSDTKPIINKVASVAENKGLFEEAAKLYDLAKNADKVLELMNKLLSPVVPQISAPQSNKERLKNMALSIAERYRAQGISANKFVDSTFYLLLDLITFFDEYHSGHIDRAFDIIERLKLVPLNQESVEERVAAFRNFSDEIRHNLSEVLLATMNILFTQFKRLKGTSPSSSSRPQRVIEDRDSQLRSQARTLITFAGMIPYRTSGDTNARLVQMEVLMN
UniProt Q8IXH7, sequence (Q8IXH7 whole entry, looked up): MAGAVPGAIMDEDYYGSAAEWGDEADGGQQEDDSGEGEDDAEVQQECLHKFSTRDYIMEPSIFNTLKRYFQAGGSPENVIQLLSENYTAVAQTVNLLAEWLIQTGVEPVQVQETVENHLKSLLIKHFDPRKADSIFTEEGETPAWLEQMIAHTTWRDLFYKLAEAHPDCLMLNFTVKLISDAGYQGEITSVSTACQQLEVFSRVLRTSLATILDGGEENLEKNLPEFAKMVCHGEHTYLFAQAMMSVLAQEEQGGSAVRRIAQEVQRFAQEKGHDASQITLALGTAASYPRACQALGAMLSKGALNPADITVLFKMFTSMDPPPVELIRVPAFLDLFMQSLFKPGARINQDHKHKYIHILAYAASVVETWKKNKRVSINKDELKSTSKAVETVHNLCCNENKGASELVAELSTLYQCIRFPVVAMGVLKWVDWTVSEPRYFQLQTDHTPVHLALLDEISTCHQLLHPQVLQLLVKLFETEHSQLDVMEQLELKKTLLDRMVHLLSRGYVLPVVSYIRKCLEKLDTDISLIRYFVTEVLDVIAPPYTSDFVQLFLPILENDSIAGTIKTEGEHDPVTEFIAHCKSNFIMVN
UniProt Q9NVE7, sequence (Q9NVE7 whole entry, looked up): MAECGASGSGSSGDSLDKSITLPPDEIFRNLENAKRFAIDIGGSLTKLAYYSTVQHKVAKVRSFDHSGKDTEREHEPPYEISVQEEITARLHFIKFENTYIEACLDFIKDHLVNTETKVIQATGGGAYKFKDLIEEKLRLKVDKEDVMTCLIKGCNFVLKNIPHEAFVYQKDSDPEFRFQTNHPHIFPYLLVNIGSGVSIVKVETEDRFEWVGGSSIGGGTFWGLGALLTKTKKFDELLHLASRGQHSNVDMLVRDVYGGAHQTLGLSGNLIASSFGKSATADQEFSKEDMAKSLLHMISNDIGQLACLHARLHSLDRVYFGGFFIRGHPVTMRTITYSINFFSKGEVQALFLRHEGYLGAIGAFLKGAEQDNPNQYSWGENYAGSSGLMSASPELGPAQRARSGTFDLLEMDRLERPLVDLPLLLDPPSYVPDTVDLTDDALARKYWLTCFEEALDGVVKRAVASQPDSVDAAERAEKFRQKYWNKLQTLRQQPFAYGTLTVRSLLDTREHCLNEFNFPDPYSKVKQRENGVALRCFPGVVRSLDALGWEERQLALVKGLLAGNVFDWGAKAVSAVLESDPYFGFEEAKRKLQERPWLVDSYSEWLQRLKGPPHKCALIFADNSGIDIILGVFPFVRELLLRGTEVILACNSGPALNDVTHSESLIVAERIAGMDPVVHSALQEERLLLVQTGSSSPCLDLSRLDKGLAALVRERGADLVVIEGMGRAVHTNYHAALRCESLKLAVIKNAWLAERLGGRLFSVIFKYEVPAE
UniProt Q9Y530, sequence (Q9Y530 whole entry, looked up): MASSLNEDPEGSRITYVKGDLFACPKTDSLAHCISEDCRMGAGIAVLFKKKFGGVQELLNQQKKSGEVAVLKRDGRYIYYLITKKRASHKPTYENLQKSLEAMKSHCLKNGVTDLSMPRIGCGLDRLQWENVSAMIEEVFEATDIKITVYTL
UniProt Q9UFN0, sequence (Q9UFN0 whole entry, looked up): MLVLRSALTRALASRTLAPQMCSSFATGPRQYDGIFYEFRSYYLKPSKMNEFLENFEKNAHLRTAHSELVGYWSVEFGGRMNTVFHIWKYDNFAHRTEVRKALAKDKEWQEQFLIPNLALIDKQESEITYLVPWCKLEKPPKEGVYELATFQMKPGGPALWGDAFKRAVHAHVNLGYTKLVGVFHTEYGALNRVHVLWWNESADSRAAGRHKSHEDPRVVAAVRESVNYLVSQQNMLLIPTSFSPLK

Compound in one experiment: C1CN(CCC1(CC2=CC=C(C=C2)Cl)N)C3=NC=NC4=C3C=CN4
In words: log2 fold change, soluble protein after heating vs DMSO (PISA); higher = thermal stabilisation; K562 lysate, 10 uM; active = over 0.2 and 3.5 SD of the protein, either way, in both replicates (recomputed). The essentials:
(§1)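 Thermal stability, expressed as log-two fold change relative to solvent controls, is given from duplicates. Crude K562 extract in PBS pH 7.4 with 1 mM MgCl2, at 1 mg/mL protein, was treated with 10 μM compound for 30 min and heated in aliquots for 3 min across 48°C-58°C. After pooling, adjustment to 0.5% NP-40 at 4°C and centrifugation at 21,000xg for 90 min, supernatant protein was measured by TMTpro 16plex LC-MS/MS with channel sums equalised.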
For NUP93 (UniProt Q8N1F7), the log2 fold change was 0.015.

As to PANK4 (UniProt Q9NVE7), the log2 fold change was 0.018.

As for NIPSNAP3A (UniProt Q9UFN0), the log2 fold change is 0.002.

Turning to OSBP2 (UniProt Q969R2), the log2 fold change is -0.01.

In the case of MTCH2 (UniProt Q9Y6C9), the log2 fold change is -0.011.

As for NUP160 (UniProt Q12769), the log2 fold change is 0.015.

As for NEK7 (UniProt Q8TDX7), the log2 fold change is -0.005.

NLRP2 (UniProt Q9NX02): the log2 fold change is -0.031.

On to NUMB (UniProt P49757), for which the log2 fold change was -0.043.

As for NEK9 (UniProt Q8TD19), the log2 fold change was -0.009.

As to MSH6 (UniProt P52701), the log2 fold change was -0.014.

In the case of NIFK (UniProt Q9BYG3), the log2 fold change is -0.005.

On to OGFOD2 (UniProt Q6N063), for which the log2 fold change was 0.006.

NFATC1 (UniProt O95644): the log2 fold change is 0.092.

For the target NFIC (UniProt P08651), the log2 fold change is -0.032.

OARD1 (UniProt Q9Y530): the log2 fold change was 0.041.

Regarding NOB1 (UniProt Q9ULX3), the log2 fold change was -0.027.

Consider NARS2 (UniProt Q96I59), for which the log2 fold change was -0.027.

As to NUP188 (UniProt Q5SRE5), the log2 fold change is -0.003.

Take NFKBIE (UniProt O00221): the log2 fold change was 0.081.

Consider NNT (UniProt Q13423), for which the log2 fold change was 0.031.

Consider ORC5 (UniProt O43913), for which the log2 fold change is -0.061.

As to MYO1D (UniProt O94832), the log2 fold change was 0.031.

As for OTUD7B (UniProt Q6GQQ9), the log2 fold change is 0.032.

NUF2 (UniProt Q9BZD4): the log2 fold change was -0.004.

Turning to PBK (UniProt Q96KB5), the log2 fold change is -0.011.

In the case of NUDT4 (UniProt Q9NZJ9), the log2 fold change was 0.026.

As for MYD88 isoform 6 (UniProt Q99836), the log2 fold change was -0.067.

As to MRPL53 (UniProt Q96EL3), the log2 fold change was 0.096.

MTMR6 (UniProt Q9Y217): the log2 fold change was 0.015.

For NELFCD (UniProt Q8IXH7), the log2 fold change is 0.023.

On to NPLOC4 isoform 2 (UniProt Q8TAT6), for which the log2 fold change is 0.007.

As for NCOR2 (UniProt C9J0Q5), the log2 fold change was 0.049.

Take NUDT5 (UniProt Q9UKK9): the log2 fold change was 0.014.

Consider NMT1 (UniProt P30419), for which the log2 fold change was -0.165.

Regarding PARD3 (UniProt Q8TEW0), the log2 fold change is 0.017.

Compound in the next experiment: C1COCCN1CCN2C3=CC=CC=C3N=C2NC(=O)C4=CC(=CC=C4)[N+](=O)[O-] [IRAK-1-4 Inhibitor I]
The description is as above. The essentials:
as §1
For NUP93 (UniProt Q8N1F7), the log2 fold change was -0.022.

As for PANK4 (UniProt Q9NVE7), the log2 fold change was 0.018.

Take NIPSNAP3A (UniProt Q9UFN0): the log2 fold change was 0.015.

As to OSBP2 (UniProt Q969R2), the log2 fold change was -0.061.

Regarding MTCH2 (UniProt Q9Y6C9), the log2 fold change was 0.027.

In the case of NUP160 (UniProt Q12769), the log2 fold change was -0.013.

Take NEK7 (UniProt Q8TDX7): the log2 fold change was 0.032.

As for NLRP2 (UniProt Q9NX02), the log2 fold change is -0.043.

Turning to NUMB (UniProt P49757), the log2 fold change was 0.022.

As for NEK9 (UniProt Q8TD19), the log2 fold change was 0.142.

For MSH6 (UniProt P52701), the log2 fold change is -0.008.

Consider NIFK (UniProt Q9BYG3), for which the log2 fold change is -0.042.

With OGFOD2 (UniProt Q6N063), the log2 fold change is -0.04.

On to NFATC1 (UniProt O95644), for which the log2 fold change is 0.077.

In the case of NFIC (UniProt P08651), the log2 fold change was 0.052.

For the target OARD1 (UniProt Q9Y530), the log2 fold change was -0.01.

For NOB1 (UniProt Q9ULX3), the log2 fold change is 0.011.

In the case of NARS2 (UniProt Q96I59), the log2 fold change was -0.088.

For NUP188 (UniProt Q5SRE5), the log2 fold change is 0.023.

Take NFKBIE (UniProt O00221): the log2 fold change was 0.119.

As for NNT (UniProt Q13423), the log2 fold change is -0.026.

For ORC5 (UniProt O43913), the log2 fold change was -0.068.

Consider MYO1D (UniProt O94832), for which the log2 fold change was -0.027.

For the target OTUD7B (UniProt Q6GQQ9), the log2 fold change is -0.039.

For the target NUF2 (UniProt Q9BZD4), the log2 fold change was -0.039.

With PBK (UniProt Q96KB5), the log2 fold change is -0.007.

Regarding NUDT4 (UniProt Q9NZJ9), the log2 fold change is -0.026.

Regarding MYD88 isoform 6 (UniProt Q99836), the log2 fold change is 0.004.

Regarding MRPL53 (UniProt Q96EL3), the log2 fold change is 0.026.

MTMR6 (UniProt Q9Y217): the log2 fold change was -0.013.

As for NELFCD (UniProt Q8IXH7), the log2 fold change was -0.036.

Consider NPLOC4 isoform 2 (UniProt Q8TAT6), for which the log2 fold change is 0.001.

As to NCOR2 (UniProt C9J0Q5), the log2 fold change is 0.032.

As for NUDT5 (UniProt Q9UKK9), the log2 fold change was 0.005.

Regarding NMT1 (UniProt P30419), the log2 fold change was -0.027.

Consider PARD3 (UniProt Q8TEW0), for which the log2 fold change is 0.028.

For the origin of these results see the supplement of paper PMC10849652.
